Compound activity (PubChem BioAssay)
Most compounds without a hit are left out; they make up all but 4.8% or so of the library.
hcDAF-12 act = H. contortus DAF-12 nuclear receptor activators, primary screen, cell-based, luminescence, HEK293, lit1-tk-luc reporter | HEK293 hcDAF-12 lit1-tk-luc reporter; 0% DMSO, 100% Δ7-dafachronic acid | activation, % at 6.8 µM | hit rate 1.4% among 370,000 | AID 652067, 2013;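 active = activation above the mean of all tested compounds plus 3 SD, cut at about 5.5% in these data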;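 note: 100% = response to 3 µM Δ7-dafachronic acid high control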
hgDAF-12 ag = H. glycines DAF-12 receptor agonists, primary screen, cell-based, luminescence, HEK293, GAL4 fusion, UAS-luciferase | activation, % at 6.8 µM | HEK293 GAL4-hgDAF12 UAS-luciferase reporter, agonist luminescence; normalized to butyrate control | Nuclear hormone receptor DAF-12 (Heterodera glycines), GAL4 fusion | hit rate 1.8% among 370,000;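 active = activation above a cutoff set at the mean of all screened compounds plus 3 SD, cut at about 10% in these data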;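 note: 0% = DMSO wells and 100% = sodium butyrate wells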
DAX1 inh-1 = DAX1 (NR0B1) inhibitors on StAR promoter, primary screen, cell-based, luminescence, SF-1 (NR5A1), full-length DAX-1. HEK293T StAR-luciferase reporter, SF-1/DAX-1 repression relief. hit rate 1.1% among 370,000. inhibition, % at 6.8 µM;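 active = inhibition above the mean over all tested compounds plus 3 SD, cut at about 3.6% in these data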;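 note: 0% = DAX-1 cells with DMSO and 100% = cells lacking DAX-1 with DMSO; higher inhibition means more luminescence from relief of DAX-1 repression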
DAX1 inh-2 = DAX1 (NR0B1) inhibitors, primary screen, cell-based, HEK293, Gal4-DAX1, luciferase luminescence. Nuclear receptor subfamily 0 group B member 1 (Homo sapiens), P51843. HEK293 Gal4-DAX1 luciferase reporter. inhibition, % at 6.75 µM. hit rate 0.99% among 340,000;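 active = inhibition above the mean over all tested compounds plus 3 SD, cut at about 4.2% in these data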;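 note: 0% = DAX1-transfected cells with DMSO and 100% = empty-vector control cells with DMSO; inhibition shows as a rise in luminescence from relieved DAX1 repression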
Target sequence (P51843 207-470 limits assumed): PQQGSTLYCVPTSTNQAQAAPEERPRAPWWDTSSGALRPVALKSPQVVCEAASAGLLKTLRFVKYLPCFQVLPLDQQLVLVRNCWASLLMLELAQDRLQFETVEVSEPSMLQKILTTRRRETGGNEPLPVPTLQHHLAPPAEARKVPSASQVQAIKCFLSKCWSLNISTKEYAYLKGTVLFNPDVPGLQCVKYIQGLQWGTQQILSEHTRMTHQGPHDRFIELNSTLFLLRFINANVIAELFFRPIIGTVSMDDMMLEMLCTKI
ssDAF12 agonist = S. stercoralis DAF-12 nuclear receptor activators, primary screen, cell-based, luminescence, HEK293, GRIP1 co-expression, lit1-tk-luc. hit rate 1% among 370,000. Nuclear hormone receptor DAF-12 (Strongyloides stercoralis). HEK293 ssDAF-12/GRIP1 lit1-tk-luc reporter; % of 3 µM dafachronic acid response. AID 652126, 2013. activation, % at 6.8 µM;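 active = activation above the mean over all tested compounds plus 3 SD, cut at about 0.9% in these data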;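 note: 0% = DMSO-only wells and 100% = 3 µM delta7-dafachronic acid wells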
SMARCA2 activ = SMARCA2 (BRM) function activators, primary screen, cell-based, luminescence, high throughput | AID 652017, 2013 | activation, % at 9.1 µM | hit rate 1% among 370,000 | MG213 cells, MMTV-luciferase reporter, dexamethasone, overnight; in the data active = activation above about 7.8%;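 note: 0% = vehicle wells and 100% = reference activator wells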
An asterisk follows results filed as active; nt = no result shown.

SMILES | hcDAF-12 act | hgDAF-12 ag | DAX1 inh-1 | DAX1 inh-2 | ssDAF12 agonist | SMARCA2 activ
C=CCN1C(=O)S/C(=C\c2ccc(N3CCOCC3)cc2C)C1=O | 1 | 6 | 1 | 4.2* | -1 | 2
CCCN(CCC)CCNC(=O)c1cc2c(=O)n(CC)c3ccccc3c2s1 | 4 | -2 | 2 | 4.6* | 0 | 4
Cc1ccc(NC(=O)[C@@H]2CC(=O)O[C@@H]2c2ccccc2)cc1C | 0 | 2 | -1 | nt | -2 | -2
C=CCSc1nc2c(C(=O)OCC)nnn2c2ccccc12 | 2 | 0 | 0 | 0 | 0 | 0
Cn1c(=O)[nH]c(=O)c2c1nc(Br)n2C/C=N/NC(=O)c1ccccc1 | 0 | 6 | 1 | 4.6* | 0 | 4
C=CCN=C1NC(c2cccc(F)c2)C(C(=O)OC)=C(C)N1C (stereo unspecified) | -2 | 1 | 0 | nt | -1 | -3
Cc1cc2nc(-c3ccc(F)cc3)c(Cc3cccc(Cl)c3)n2c(C)c1Br | 5.6* | 1 | 1 | nt | 1.5* | -4
COc1ccc(CCNC(=O)C/C(C)=N/NC(=O)c2ccc(N)cc2)cc1OC | 4 | 6 | 1 | 1 | 0.9* | 4
N#Cc1ccc(Cl)cc1NC(=O)CN1C(=O)C(=O)N(CCC2=CCCCC2)C1=O | 4 | 2 | 0 | 0 | 1.2* | 0
COCCNC(=O)c1cn(C)c2ccc(S(=O)(=O)N(C)C3CCCCC3)cc2c1=O | -1 | -2 | 0 | 6.5* | -1 | 0
CCOc1ccccc1C(=O)Nc1ccccc1-c1ccccc1 | 5.7* | -1 | 0 | 0 | -1 | 1
O=C(COC(=O)c1cccc(-n2cnnn2)c1)c1ccc(F)cc1 | 3 | 5 | 4 | -1 | 0 | 2
NC(=O)c1sc2nc(-c3ccco3)ccc2c1N | 0 | 3 | 1 | 0 | -1 | 4
Cc1cccc(N2CCN(C(=O)c3ccnn3C)CC2)c1C | -2 | -1 | -1 | 1 | -1 | -1
COc1ccc(CC(=O)NNC(=O)c2nn(Cc3ccccc3)c(=O)c3ccccc23)cc1OC | -1 | 4 | 1 | 5.1* | -1 | -1
N#CC1=C(N)n2c(s/c(=C\c3ccco3)c2=O)=C(C#N)C1c1ccco1 (stereo unspecified) | 3 | 0 | 0 | 1 | 1.6* | 1
C=CCn1c(SCC(=O)NCCCC)nc2scc(-c3ccco3)c2c1=O | -1 | -2 | -1 | 0 | -1 | -4
CC[C@H](CCCc1ccc(OC)cc1)CCC(=O)N(c1ccccc1)c1ccccc1 | -2 | -2 | -1 | nt | -2 | -4
CCC(CO)Nc1cccc2c1S(=O)(=O)N(Cc1cn(Cc3ccc(F)cc3)nn1)Cc1ccccc1O2 (stereo unspecified) | -2 | -3 | -1 | nt | -1 | -2
Cc1cccc(-c2nnn3c2nc(NCCc2ccc(S(N)(=O)=O)cc2)c2ccccc23)c1 | 3 | 0 | 0 | -2 | 0 | 7
O=P(O)(O)c1ccccc1OCCOCCOCCOCCOc1ccccc1P(=O)(O)O | 4 | 7 | 3 | 4.4* | 0 | 4
COC(=O)[C@]12C[C@H](CC(=O)N3CCC(c4ccccc4)CC3)C(=O)N(Cc3ccccc3)C1=C[C@H](C1CCCC1)O[C@@H]2C | 0 | 0 | 1 | nt | 0 | -5
COc1cc(OC)cc(C(=O)Nc2sc3c(c2C(N)=O)CCC3)c1 | 1 | 7 | 0 | 1 | 1.1* | 1
CN(C)S(=O)(=O)c1ccc(C(=O)Nc2ccccn2)cc1 | 0 | 11* | 2 | 1 | -1 | 1
CC(C)(C)CCN1CCC[C@H](NC(=O)COc2ccc(F)c(Cl)c2)C1 | 1 | -3 | nt | nt | -1 | nt
SMILES | hcDAF-12 act | hgDAF-12 ag | DAX1 inh-1 | DAX1 inh-2 | ssDAF12 agonist | SMARCA2 activ
Cc1c(C(=O)c2ccccc2)oc2ccc3ccccc3c12 | 2 | 8 | 1 | 6.6* | -1 | 8
O=C(NCc1ccco1)Nc1c(Cl)cc(Cl)cc1Cl | 0 | 0 | 0 | nt | -1 | -4
Cc1cc(Oc2cccnc2)ccc1NC(=O)Cc1c(C)[nH]c2ccccc12 | 1 | 1 | -1 | nt | -1 | -2
C/C(=N\NC(=O)CCn1nnc2ccccc21)c1ccco1 | -1 | -2 | 0 | 4.7* | 0 | 0
S=c1[nH]cnc2sc(Nc3ccccc3)nc12 | 5.8* | 5 | 0 | 1 | 0 | 5
Cc1cc(C)nc(NC(=O)/C=C/c2ccc(Cl)cc2Cl)c1 | 0 | 4 | 1 | 1 | -1 | 6
Clc1ccc(OCc2nnc(-c3ccccc3Br)o2)cc1 | 0 | 0 | 0 | 0 | 2.1* | -1
O=S1(=O)c2ccc(N3CCC[C@@H]3CO)cc2OCCCN1C1CC1 | -1 | 4 | 0 | nt | -1 | 1
COC(=O)[C@]12C[C@H](CC(=O)NCC34CC5CC(CC(C5)C3)C4)C(=O)N(Cc3cccc4ccccc34)C1=C[C@H](C(C)(C)C)O[C@@H]2C | -1 | 3 | -1 | nt | -1 | -2
CCCC(=O)N/C(N)=N/c1nc2ccccc2o1 | 5 | 10 | 1 | 2 | 0 | 4
CN(C)c1cccc(-c2nnc(SCCCC#N)o2)c1 | 5 | 11* | 2 | 1 | 0 | 3
COc1ccc(C2(C)NC(=O)N(CC(=O)Nc3ccc4c(c3)OCO4)C2=O)cc1OC (stereo unspecified) | 0 | -1 | 0 | -1 | -1 | 1
CC(=O)Nc1sc2c(c1-c1nc3ccccc3s1)CCN(C(C)C)C2 | nt | nt | nt | 1 | nt | nt
CC1(C)CC(=O)c2cnc(N3CCc4ccccc43)nc2C1 | 6.4* | 8 | 1 | 3 | 0 | 2
COc1ccc(-c2nc3c(C)cc(Br)cn3c2Cc2cccc(Cl)c2)cc1OC | -1 | 0 | 0 | nt | -1 | -3
Cc1cccc(OCC(=O)Nc2ccc3c(c2)nc(CCN2CCN(C)CC2)n3C)c1 | -1 | 0 | 0 | 4.9* | -1 | -1
COc1ccccc1NC(=O)CSc1nnc(-c2ccccc2)o1 | 3 | 11* | 5.4* | 5.2* | 0 | 1
COc1ccc2oc(C(=O)OCC(=O)NC3CC3)c(C)c2c1 | 0 | 2 | 1 | 0 | -1 | -1
CC(=O)c1ccc(OCc2cc(C(=O)N3CCN4CCCC4C3)no2)cc1 (stereo unspecified) | 0 | -4 | -1 | 0 | -1 | -2
CCOc1ccccc1C(=O)NCCNC(=O)c1ccccc1OCC | -1 | -1 | 0 | 2 | -2 | -3
CCN(CC)c1ccc(C=Nn2c(C)nnc2C)cc1 | 0 | 0 | -1 | nt | -2 | -6
CCCCNS(=O)(=O)/C=C/c1ccc(F)cc1CNC(=O)OC(C)(C)C | -2 | -1 | -1 | nt | -2 | -3
